In PubChem BioAssay (NCI) one finds growth data, which are given here for 13 molecules.

Test systems include NCI-H23 lung; NCI-H226 lung; NCI-H322M lung; HOP-62 NSCLC; NCI-H460 lung; HOP-92 NSCLC; NCI-H522 lung; A549/ATCC NSCLC; 786-0 renal; COLO 205 colon.
Common to all, as to test: NCI-60 one-dose screen, 48 h (100 = growth as untreated, 0 = no growth, -100 = all killed)
Common to all, as to conditions: 10 µM unless noted

The panel holds about 83,000 compounds, 20% with a hit somewhere; the sample as a whole holds those more often.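 Activity criterion: percent growth below 10, measured after cells in 96-well plates were exposed to a single compound concentration for 48 hours.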 Unmarked numbers belong to inactive results. Active and inactive are the calls of the source.

With `Cc1cc(NCc2cc(Nc3ccnc4cc(Cl)ccc34)ccc2F)nc(N2CCOCC2)n1`, the growth with NCI-H23 lung is 43.8%; with NCI-H226 lung, 61.2%; with NCI-H322M lung it was 71.3%; with HOP-62 NSCLC, -9.53% (active); with NCI-H460 lung it was 39.8%; in the experiment on HOP-92 NSCLC, 42.5%. Moreover, the growth was 21.8% with NCI-H522 lung, 59.4% in the experiment with A549/ATCC NSCLC, 1.21% (active) in the experiment on 786-0 renal and 35.5% in the experiment with COLO 205 colon.
In the case of `NC(=S)N/N=C/Cc1ccccc1`, the growth is 99.6% in the experiment with NCI-H23 lung; 103% in the experiment on NCI-H226 lung; 105% in the experiment on NCI-H322M lung; 104% in the experiment with HOP-62 NSCLC; 110% in the experiment with NCI-H460 lung; 109% in the experiment with HOP-92 NSCLC. Besides, the growth with NCI-H522 lung is 100%; in the experiment on A549/ATCC NSCLC, 90.6%; in the experiment on 786-0 renal, 106%; with COLO 205 colon, 97.2%.
As for `N=c1sc(Cc2ccc(Cl)cc2)cn1CC(=O)c1ccc(F)cc1`, the growth was 82.4% with NCI-H23 lung; 83% in the experiment with NCI-H226 lung; 76.4% with NCI-H322M lung; 102% in the experiment on HOP-62 NSCLC; 33.7% in the experiment on NCI-H460 lung; 109% with HOP-92 NSCLC. In addition, the growth with NCI-H522 lung was 63.5%; in the experiment on A549/ATCC NSCLC it was 66.7%; with 786-0 renal, 86.5%; in the experiment with COLO 205 colon, 145%.
`NS(=O)(=O)c1cnccc1Sc1ccncc1S(N)(=O)=O`: the growth is 96.5% in the experiment on NCI-H23 lung; 95.2% with NCI-H226 lung; 124% in the experiment on NCI-H322M lung; 91.7% with HOP-62 NSCLC; 108% in the experiment on NCI-H460 lung; 92.1% in the experiment with HOP-92 NSCLC. Besides, the growth was 115% with NCI-H522 lung, 109% in the experiment on A549/ATCC NSCLC, 100% with 786-0 renal and 98.8% in the experiment on COLO 205 colon.
As for `COc1ccc(C(=O)Nn2c(NCC(=O)N3c4ccccc4Sc4ccccc43)nnc2-c2ccc(O)cc2)cc1`, the growth in the experiment on NCI-H23 lung is 94.4%; in the experiment on NCI-H226 lung it was 101%; with NCI-H322M lung, 104%; in the experiment on HOP-62 NSCLC, 103%; in the experiment with NCI-H460 lung it was 110%; in the experiment with HOP-92 NSCLC, 87.9%. Moreover, the growth with NCI-H522 lung was 92.2%; with A549/ATCC NSCLC, 97.5%; in the experiment with 786-0 renal, 100%; with COLO 205 colon, 112%.
Turning to `Cc1ccc(CCC(=O)Nc2ncc(Cc3cc(Cl)ccc3Cl)s2)o1`, the growth with NCI-H23 lung is 31.9%; with NCI-H226 lung it was 45.5%; with NCI-H322M lung, 33.3%; in the experiment on HOP-62 NSCLC, 35.6%; in the experiment on NCI-H460 lung, 5.71% (active); in the experiment with HOP-92 NSCLC, 56.6%. In addition, the growth was 3.08% (active) in the experiment with NCI-H522 lung, 23.1% with A549/ATCC NSCLC, 26.1% with 786-0 renal and 2.59% (active) in the experiment on COLO 205 colon.
For the molecule `CCOC(=O)c1c2ncccc2n2c(=O)n(-c3ccccc3C)nnc12`, the growth with NCI-H23 lung is 93.6%; with NCI-H226 lung, 97.4%; with NCI-H322M lung, 89.3%; with HOP-62 NSCLC, 78.6%; in the experiment on NCI-H460 lung it was 95%; in the experiment with HOP-92 NSCLC, 128%. The growth in the experiment with NCI-H522 lung was 93.3%; in the experiment with A549/ATCC NSCLC, 102%; in the experiment on 786-0 renal it was 98%; in the experiment with COLO 205 colon, 108%.
Regarding `COc1ccc2c(c1)O/C(=C\c1cccc(OCC(=O)Nc3nc4ccccc4s3)c1)C2=O`, the growth is -1.91% (active) in the experiment with NCI-H23 lung; 83.7% with NCI-H226 lung; 106% in the experiment on NCI-H322M lung; 115% in the experiment with HOP-62 NSCLC; 110% in the experiment on NCI-H460 lung; -24.5% (active) in the experiment with HOP-92 NSCLC. Further, the growth in the experiment with NCI-H522 lung is -60.1% (active); with A549/ATCC NSCLC it was 95.8%; in the experiment on 786-0 renal it was 92.2%; with COLO 205 colon, 104%.
Turning to `O=C1CCc2c(sc3[nH]c(=S)n(-c4ccc(OC(F)(F)F)cc4)c(=O)c23)C1`, the growth was 14.1% in the experiment with NCI-H23 lung; 72.4% with NCI-H226 lung; 90.5% in the experiment on NCI-H322M lung; 53.1% in the experiment with HOP-62 NSCLC; 2.8% (active) in the experiment with NCI-H460 lung; -10.3% (active) in the experiment on HOP-92 NSCLC. The growth in the experiment on NCI-H522 lung is 7.42% (active); with A549/ATCC NSCLC it was 77.1%; in the experiment with 786-0 renal, 99.8%; in the experiment with COLO 205 colon, 99.2%.
`CSc1n(Cc2ccc3ccccc3c2)c(C)c[n+]1Cc1ccc2ccccc2c1`: the growth was -50.8% (active) in the experiment with NCI-H23 lung; -37% (active) with NCI-H226 lung; 40.5% in the experiment with NCI-H322M lung; 4.62% (active) in the experiment on HOP-62 NSCLC; -0.332% (active) in the experiment on NCI-H460 lung; -44.4% (active) in the experiment on HOP-92 NSCLC. Also, the growth was -26.9% (active) in the experiment with NCI-H522 lung, 16.5% in the experiment on A549/ATCC NSCLC, 8.97% (active) with 786-0 renal and -54.3% (active) in the experiment with COLO 205 colon.
Regarding `Cc1cc(NCCCCNc2ccnc3cc(Cl)ccc23)nc(Nc2ccc(C(=O)N3CCCCC3)cc2)n1`, the growth in the experiment on NCI-H23 lung was 41.3%; with NCI-H226 lung, 98.6%; in the experiment on NCI-H322M lung, 22.9%; in the experiment with HOP-62 NSCLC, 21.2%; with NCI-H460 lung, 6.46% (active); in the experiment with HOP-92 NSCLC, 63.6%. Further, the growth in the experiment with NCI-H522 lung was -42.2% (active); in the experiment on A549/ATCC NSCLC, 13.1%; in the experiment with 786-0 renal, -87.6% (active); in the experiment with COLO 205 colon, -67.8% (active).
On to `Clc1cccc(Cl)c1/C=C/c1cc(/C=C/c2c(Cl)cccc2Cl)[nH]n1`, for which the growth is 43.6% in the experiment on NCI-H23 lung; 30.6% in the experiment with NCI-H226 lung; 38.2% in the experiment with NCI-H322M lung; 49.7% in the experiment on HOP-62 NSCLC; 11.4% in the experiment with NCI-H460 lung; 102% with HOP-92 NSCLC. Further, the growth in the experiment with NCI-H522 lung is -9.35% (active); in the experiment on A549/ATCC NSCLC, 38.7%; in the experiment on 786-0 renal, 23.1%; in the experiment with COLO 205 colon it was 17.7%.
Take `O=C(O)c1ccc2c(c1)CCC2`: the growth in the experiment on NCI-H23 lung is 108%; in the experiment on NCI-H226 lung, 104%; in the experiment on NCI-H322M lung it was 106%; in the experiment with HOP-62 NSCLC, 114%; with NCI-H460 lung it was 115%; in the experiment on HOP-92 NSCLC it was 117%. The growth with NCI-H522 lung is 104%; with A549/ATCC NSCLC it was 104%; in the experiment on 786-0 renal, 105%; with COLO 205 colon, 104%.
